SW480 rereplic: A quantitative high throughput screen for small molecules that induce DNA re-replication in SW480 colon adenocarcinoma cells | AID 624297, 2012 | SW480 DNA re-replication, Hoechst DNA content imaging, 48 h | Potency, µM (titrated, usually from 46.1 µM), inactives show at the top dose re-replication activation, actives largely listed as activators | actives 1.8% (n = 340,000); further: % of control where 0% means no effect; nearly all actives have a fitted effect of over 55% in size
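Hoechst fluorescence of nuclei (405 nm excitation, 500-530 nm emission) measured by plate-scanning imager after 48 hr compound exposure at 37 C; re-replication scored as increased number of nuclei with elevated intensity.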
12-LOX inh: Primary qHTS assay for inhibitors of human arachidonate 12S-lipoxygenase (ALOX12): Round 2 | Polyunsaturated fatty acid lipoxygenase ALOX12 (Homo sapiens), P18054 | purified 12hLO, xylenol orange hydroperoxide absorbance | Potency, µM (titrated, usually from 108 µM), for inactives: top-dose activity change, negative = inhibition, most hits filed as inhibitors | actives 1.1% (n = 580,000) | AID 1671190, 2021; further: on the % scale 0 is the no-effect control and ±100 the full control effect
Target sequence (P18054 whole entry, looked up): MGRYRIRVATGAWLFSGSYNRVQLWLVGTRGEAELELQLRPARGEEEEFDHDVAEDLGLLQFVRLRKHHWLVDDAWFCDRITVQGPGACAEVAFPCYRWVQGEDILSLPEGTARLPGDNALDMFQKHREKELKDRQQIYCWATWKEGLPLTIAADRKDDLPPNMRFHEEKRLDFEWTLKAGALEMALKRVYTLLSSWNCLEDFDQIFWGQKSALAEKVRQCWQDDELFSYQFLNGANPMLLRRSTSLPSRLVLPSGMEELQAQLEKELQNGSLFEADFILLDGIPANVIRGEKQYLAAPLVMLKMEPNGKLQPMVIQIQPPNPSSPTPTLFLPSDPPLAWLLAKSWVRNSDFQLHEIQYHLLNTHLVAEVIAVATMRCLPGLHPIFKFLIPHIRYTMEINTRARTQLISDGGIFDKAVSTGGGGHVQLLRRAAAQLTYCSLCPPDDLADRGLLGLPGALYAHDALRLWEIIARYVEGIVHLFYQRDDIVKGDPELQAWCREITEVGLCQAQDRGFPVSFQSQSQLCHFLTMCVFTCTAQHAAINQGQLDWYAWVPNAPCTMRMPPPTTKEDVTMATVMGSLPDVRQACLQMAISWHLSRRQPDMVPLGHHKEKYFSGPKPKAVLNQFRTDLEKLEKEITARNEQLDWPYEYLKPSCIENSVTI
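Hydroperoxide product was detected by ferrous iron/xylenol orange as the 573 to 405 nm absorbance ratio. Arachidonic acid at 40 uM (final) was turned over for 30 min at room temperature by 150 nM human 12hLO, pH 7.0 Hepes buffer, after 15 min compound preincubation.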
KB-3-1 tox: qHTS assay for MDR1-selective chemotherapeutics: Primary screen using the parental adenocarcinoma cell KB-3-1 | KB-3-1 viability, CellTiter-Glo ATP luminescence, 72 h | Potency, µM (top dose mostly 46.1 µM), actives largely listed as cytotoxic | actives 1.4% (n = 400,000) | AID 1347075, 2019; further: on the % scale 0 is the no-effect control and ±100 the full control effect; nearly all actives have a fitted effect of over 60% in size
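Parental KB-3-1 adenocarcinoma cells in phenol-red-free DMEM with 10% FBS were pin-treated with compounds at several concentrations, incubated 72 h at 37 °C, and viability read by CellTiter-Glo luminescence; concentration-effect curves were fitted after normalization.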
MCF10A rerep: A quantitative high throughput screen for small molecules that induce DNA re-replication in MCF 10a normal breast cells; MCF 10A DNA re-replication, Hoechst nuclear intensity, 48 h; Potency, µM (top dose mostly 46.1 µM), for inactives: at the top dose activity, positive = re-replication, most hits filed as activators; actives 2.9% (n = 350,000); further: % of control where 0% means no effect; nearly all actives have a fitted effect of over 50% in size
PINK1 modulator: A Quantitative High throughput Screen to Identify Chemical Modulators of PINK1 Expression. PINK1 immunofluorescence, high-content cytometry, 24 h. Potency, µM (top dose mostly 76.6 µM), for the others: at the highest dose activation (PINK1 increase), most hits filed as activators. actives 0.2% (n = 410,000); active means well fitted activation curve with a large enough effect; inconclusive means small, poorly fitted or top-dose-only effect; cell line not stated here; further: % of control where 0% means no effect; nearly all actives have a fitted effect of over 65% in size
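A stable cell line was treated with compounds at 5 concentrations for 24 hours, with CCCP as control. PINK1 levels and mitochondrial localization were measured by immunofluorescence with mitochondrial, cell and nuclear markers after fixation, read by laser-scanning cytometry.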
KB-V1 MDR tox: qHTS assay for MDR1-selective chemotherapeutics: Primary screen using the drug-selected MDR subline cells KB-V1; KB-V1 MDR cells viability, CellTiter-Glo, 72 h; Potency, µM (highest dose often 46.1 µM), usual class: cytotoxic; actives 3.4% (n = 400,000); AID 1347076, 2019; further: on the % scale 0 is the no-effect control and ±100 the full control effect; nearly all actives have a fitted effect of over 60% in size
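Readout: CellTiter-Glo luminescence, 10 min after addition. Cells: KB-V1 MDR subline, 72 h at 37 degrees C with compound. Analysis: corrected, normalized data fitted to concentration-effect curves.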
Active calls of the source: *; i = inactive; ? = inconclusive; · = not tested or not shown; [ ] = another dose, or the depositor's remark. Only some compounds are listed: those with a hit (about 5.8% of all), similar ones and a draw of the others. Unless noted, the call rests on the fitted dose curve; in most records, active means well fitted curve in the direction sought with a large enough effect; inconclusive means small, poorly fitted or top-dose-only effect, or another doubt; inactive means no such curve, though single readings can be large; an effect the other way counts as inactive or inconclusive. Potency means the concentration at half of the fitted maximal effect.

SMILES | SW480 rereplic | 12-LOX inh | KB-3-1 tox | MCF10A rerep | PINK1 modulator | KB-V1 MDR tox
N#Cc1c(SCCN2CCOCC2)nc(N2CCCCC2)c2c1CCCC2 | · | 0.79µM* | · | · | · | ·
O=C(N/N=C/c1ccc(O)cc1O)/C(=C/c1ccccc1)CCO | ? | ? | i | 18µM* | 0% | ?
CC(=O)C1=C(OC(=O)c2ccccc2)c2ccccc2S(=O)(=O)N1C(C)C | · | 49% | · | · | · | ·
OC[C@@H]1[C@@H](c2ccccc2)C(c2ccc(F)cc2)=NN1c1ccccc1 | 21µM* | · | ? | ? | 16% | i
CCC(CO)[n+]1c(C)cc(/C=C2\Sc3ccccc3N2Cc2ccccc2)cc1C (stereo unspecified) | ? | 50µM* | 1.6µM* | ? | 11µM* | i
Cc1ccc(S(=O)(=O)N2[C@@H](c3ccc(C(C)(C)C)cc3)C(C(=O)O)=CC[C@H]2c2ccc(C(C)C)cc2)cc1 | ? | 40µM* | i | ? | ? | i
COc1ccc(N2CCN(CCCn3c(=S)[nH]c4ncccc4c3=O)CC2)cc1 | 1% | 0% | 6.5µM* | 7% | 5% | i
Cc1nc(NC(=O)CSc2nc3ccccc3s2)sc1C(=O)N(C)C | 13% | 40µM* | · | 6% | 2% | ·
Cc1cc(C)c(NC(=O)C2CC(=O)N(Cc3ccccc3)C2)c(C)c1 (stereo unspecified) | 16µM* | 30% | i | -35% | 1% | i
CCSC1=NSC2=NC(=O)/C(=C\c3coc4ccccc4c3=O)C(=N)N12 | ? | 45µM* | i | 18µM* | 21% | i
Cc1cccc(-c2c3c(=O)n(C)c(=O)n(C)c3cn2C2CCCCC2)c1 | 4% | 0% | i | ? | 2%[38.3 µM] | 16µM*
O=C(c1ccc(N2CCN(C(=O)c3ccccc3)CC2)cc1)c1cccc(F)c1 | 8% | -6% | ? | 9.2µM* | 1% | 9.2µM*
COc1cccc(-c2nc(-c3cc4ccccc4o3)cs2)c1OC | · | -24% | · | · | · | ·
N=c1n(CCN2CCCCC2)c2ccccc2n1CC(=O)c1cccs1 | 8.2µM* | 1% | ? | ? | 1% | i
CC(=O)Nc1ccc(S(=O)(=O)N2c3ccccc3C(C)=CC2(C)C)cc1 | ? | -14% | 3.3µM* | ? | 3% | ?
Cc1ccc(OCCN2CCN(c3ncnc4scc(-c5ccccc5)c34)CC2)cc1 | · | -5% | · | · | · | ·
O=C(Nc1cccc(F)c1)N1C[C@@H]2C[C@H](C1)c1c(-c3cc4ccccc4s3)ccc(=O)n1C2 | · | 1% | · | · | · | ·
O=C(CSc1nc2ccccc2c(=O)n1Cc1ccccc1)NCc1ccco1 | -8% | -9% | i | -4% | 5.6µM* | i
Cc1cc(C(=O)N2C[C@@H](CO)[C@H](c3nc(C4CC4)no3)C2)ccn1 | · | 5% | · | · | · | ·
O=C(c1ccsc1)N1CCCC2(C1)Nc1cccnc1NC2=NC1CCCC1 (stereo unspecified) | · | 10% | · | · | · | ·
CCOC(=O)CSc1nc(NCc2ccco2)c2ccccc2n1 | -10% | -20% | i | 21% | 1%[38.3 µM] | i
CCc1cccc2c1Sc1ccccc1CC2N1CCNCC1 (stereo unspecified) | 86% | ? | ? | ? | 3% | 13µM*
COc1cccc(/C=N/NC(=O)N/N=C/c2cccc(OC)c2O)c1O | ? | 0% | i | 14% | 0% | i
Cc1cccc(S(=O)(=O)Nc2cccc(-c3cn4ccsc4n3)c2)c1 | -5% | 2% | i | 4% | 0% | i
CC(N(C)CC(=O)NC(C)(C#N)C(C)C)C(C)(C)C (stereo unspecified) | · | -23% | · | · | · | ·
SMILES | SW480 rereplic | 12-LOX inh | KB-3-1 tox | MCF10A rerep | PINK1 modulator | KB-V1 MDR tox
CN1CCN(C2Cc3ccccc3Sc3cc(C(F)(F)F)ccc32)CC1 (stereo unspecified) | ? | ? | i | ? | -3% | i
O=C(c1cc2ccccc2cc1O)N1CCCC(C(F)(F)F)C1 (stereo unspecified) | -1% | ? | i | ? | 0% | i
CN1C/C(=C/c2ccncc2)C(=O)/C(=C/c2ccncc2)C1 | 23µM* | 13% | i | ? | 0% | i
CC(C)N1CCc2c(sc(NC(=O)c3ccc(S(=O)(=O)N4CCc5ccccc54)cc3)c2C(N)=O)C1 | 3% | · | 21µM* | ? | -1% | ?
Cc1ccc(-c2nnc(NC(=O)c3ccc([N+](=O)[O-])o3)o2)c(C)c1 | 11% | ? | ? | ? | -8% | ?
COc1cccc(CN2CCCN(S(=O)(=O)c3ccc(Br)cc3)CC2)c1 | ? | · | i | ? | -2% | ?
COC(=O)c1ccc(/C=C(\C#N)c2ccccn2)cc1 | -9% | -3% | ? | ? | 9% | i
CCOCCCn1c(=NC(C)=O)c(C#N)cc2c(=O)n3cccc(C)c3nc21 | 13µM* | 30% | i | ? | -1% | ?
COc1cc(Cl)ccc1C(=O)NC1CCN(c2cc(C(F)(F)F)nc(C)n2)CC1 | · | 26% | · | · | · | ·
CCCC(=O)N1CCN(c2ccc(NC(=O)c3cccs3)cc2Cl)CC1 | 0% | 11% | i | -5% | 0% | i
O=C(NCCc1c[nH]c2ccccc12)c1ccccc1OC(F)F | · | -2% | · | · | · | ·
CCc1ccc(C(=O)c2oc3nc(C)cc(C)c3c2N)cc1 | 16µM* | -15% | i | 7.3µM* | 8%[38.3 µM] | 2.6µM*
COc1cccc2c(=O)c3c(cnn3C)n(C)c12 | 24% | 0% | i | ? | 0% | 21µM*
CC(C)(C)c1cc(N=Cc2ccccc2O)cc(C(C)(C)C)c1O | · | 121% | · | · | · | ·
COCCNC(=O)c1ccc(N2CCCCC2)c(NS(=O)(=O)c2ccc(C)cc2)c1 | 0% | 307% | i | -5% | 0% | ?
COc1ccccc1N1CCN(/N=C/c2cccc(Cl)c2)CC1 | -49% | -5% | i | ? | 1% | i
COc1ccccc1N(C)S(=O)(=O)c1ccc(C(=O)N(C)Cc2ccc(Cl)s2)cc1 | 3% | -11% | · | 26µM* | -3% | ·
COc1ccc(-c2cc(C(=O)Nc3sc4c(c3C#N)CCCC4)c3ccccc3n2)cc1 | 18% | -24% | i | 4% | 16% | ?
CSc1ccc(CN(C)CC(=O)NC(=O)NCCC2=CCCCC2)cc1 | -8% | 168% | i | -5% | 2% | 21µM*
Cc1cc(/C=N/NC(=O)Cn2c3ccccc3c(=O)c3ccccc32)c(C)n1-c1ccccc1 | 28% | -13% | i | 21µM* | 3% | i

Source: PubChem BioAssay (National Center for Advancing Translational Sciences (NCATS))
